In all, about 310,000 compounds went through this assay and about 2,200 (0.71%) showed an effect of 50% or more. The effect is printed as a negative number. The entries come from a sample that favours strong results as a whole.
The compounds below were run against human ether-à-go-go-related gene (hERG) potassium channel (human, UniProt Q12809) (assay: primary screen, population patch clamp on CHO cells stably expressing hERG; higher = less effect of the substance).
Chain of human ether-à-go-go-related gene (hERG) potassium channel (Q12809 whole entry, looked up): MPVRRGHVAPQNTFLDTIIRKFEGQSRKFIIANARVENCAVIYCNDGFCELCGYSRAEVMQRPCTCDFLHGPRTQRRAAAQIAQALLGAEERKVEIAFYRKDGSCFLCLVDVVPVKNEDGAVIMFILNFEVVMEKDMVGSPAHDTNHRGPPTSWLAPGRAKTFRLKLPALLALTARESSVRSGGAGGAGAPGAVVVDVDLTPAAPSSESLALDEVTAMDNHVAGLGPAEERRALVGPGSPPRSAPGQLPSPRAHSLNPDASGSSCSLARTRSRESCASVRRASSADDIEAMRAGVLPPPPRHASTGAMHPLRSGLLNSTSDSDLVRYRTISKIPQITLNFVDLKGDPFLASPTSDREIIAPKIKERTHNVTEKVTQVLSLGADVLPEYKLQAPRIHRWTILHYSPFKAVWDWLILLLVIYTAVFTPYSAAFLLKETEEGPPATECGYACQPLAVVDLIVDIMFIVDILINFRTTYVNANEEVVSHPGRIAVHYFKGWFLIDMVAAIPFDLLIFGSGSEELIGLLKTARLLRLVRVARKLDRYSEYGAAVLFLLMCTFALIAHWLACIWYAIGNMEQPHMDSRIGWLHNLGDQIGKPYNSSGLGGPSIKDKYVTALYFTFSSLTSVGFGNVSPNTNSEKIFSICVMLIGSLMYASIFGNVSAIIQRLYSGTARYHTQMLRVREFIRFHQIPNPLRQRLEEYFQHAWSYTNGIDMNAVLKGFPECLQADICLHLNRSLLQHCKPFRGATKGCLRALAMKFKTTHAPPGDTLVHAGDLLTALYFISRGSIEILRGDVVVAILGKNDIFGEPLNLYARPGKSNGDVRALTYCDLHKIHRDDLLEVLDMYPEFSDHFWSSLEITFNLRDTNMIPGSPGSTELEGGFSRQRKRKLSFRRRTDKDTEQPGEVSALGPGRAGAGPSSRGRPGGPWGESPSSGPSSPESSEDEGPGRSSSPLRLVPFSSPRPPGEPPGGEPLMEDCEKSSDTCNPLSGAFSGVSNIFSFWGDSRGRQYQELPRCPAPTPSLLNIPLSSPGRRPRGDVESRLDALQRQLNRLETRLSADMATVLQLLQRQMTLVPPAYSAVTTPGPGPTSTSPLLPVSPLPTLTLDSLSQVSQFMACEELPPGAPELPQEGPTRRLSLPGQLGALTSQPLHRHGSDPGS

| SMILES | hERG current change (%, negative = inhibition) at 1uM [%] |
| --- | --- |
| O=C(c1ccc2c(=O)n(Cc3ccc(Cl)cc3)c(=S)[nH]c2c1)N1CCCC1 | 17 |
| CN(C)c1ccc(/C=C(\NC(=O)c2ccccc2)C(=O)NCCN2CCOCC2)cc1 | 8 |
| N#Cc1ccc(S(=O)(=O)NCC(=O)OCC(=O)NCCc2ccccc2)cc1 | 14.7 |
| COc1ccc(CCC(C)NCc2cccc(Br)c2)cc1 (centres unmarked) | -32.1 |
| CCOC(=O)N1CCN(C(=O)C2CCN(C(=O)c3ccc([N+](=O)[O-])cc3)CC2)CC1 | -26.9 |
| COc1ccc(CN2CCN(CC(=O)Nc3ccccc3C(=O)NC3CC3)CC2)cc1F | -99.6 |
| Cc1ccc2c(c1)N(C(=O)CCC(=O)NCCCN1CCN(C)CC1)CCO2 | 7.21 |
| CSc1ccc(/C=c2\s/c(=C\C(=O)C(C)(C)C)n(CC(=O)NCCC3=CCCCC3)c2=O)cc1 | -3.41 |
| CC1CCN(CCOc2ccc(C(=O)c3ccccc3)cc2)CC1.O=C(O)C(=O)O | 3.49 |
| CCN(c1ccc(NC(=O)c2ccc(Cl)nc2)cc1)C(C)C | 12.2 |
| COC(=O)c1ccc2nc(NC(=O)CN3C(=O)CCC3=O)sc2c1 | 14.3 |
| COc1ccc(-c2cc(C(=O)N3CCN(c4ccccc4F)CC3)c3ccccc3n2)c(OC)c1 | 4.75 |
| Cc1ccc(OCC(O)CN2CCN(c3ccc(C)cc3)CC2)cc1 (centres unmarked) | -3.83 |
| CCCCN(C)Cc1c(C)[nH]c2c(ccc3ccccc32)c1=O | -56.1 |
| COc1ccc(C[C@@H]2CN3C(=NC[C@@H]3Cc3ccc(O)cc3)N2C[C@H](C)NC(=O)CCC2CCCCC2)cc1 | -64.6 |
| C[C@@H](C(=O)NC1CCN(Cc2ccccc2)CC1)N1C(=O)N2CCc3c([nH]c4ccccc34)[C@@]2(C)C1=O | -62.1 |
| Cc1ccc2c(c1)nnn2C1CCN(CC(=O)c2ccc(Cl)cc2)CC1 | -6.32 |
| Cl.Clc1ccc(SCCOCCN2CCc3ccccc3C2)cc1 | 8.68 |
| Nc1ccc(OCCc2ccccc2)cc1 | 11.5 |
| CN(C)CCCN=Cc1c(-c2ccccc2)[nH]n(-c2nc3ccccc3s2)c1=O | -58.1 |
| CCOc1ccc(NS(=O)(=O)c2ccc(C(=O)NCC3(N(C)C)CCCCC3)cc2)cc1 | 6.85 |
| Cc1cccn2c(=O)c3cc(C(=O)NC4CCCCC4)n(C)c3nc12 | 13.8 |
| C=CCn1c(SCC(=O)Nc2ccc(C(=O)OC(C)C)cc2)nnc1-c1cccs1 | 9.31 |
| S=C(NCCc1ccccn1)Nc1ccccc1Cl | 17 |
| O=C(Nc1ccc(F)c(Cl)c1)Nn1cnnc1 | 0.762 |
| COc1ccc(CN2CCN(Cc3ccc(C)cc3)C(CCO)C2)cc1OC (centres unmarked) | -13.3 |
| COc1ccc([N+](=O)[O-])cc1NS(=O)(=O)c1ccc(Cl)c(C(=O)Nc2sc3c(c2C#N)CCCCC3)c1 | 17.4 |

| SMILES | hERG current change (%, negative = inhibition) at 1uM [%] |
| --- | --- |
| Cn1c(SCC(=O)Nc2ccccc2)nnc1-c1ccc(NC(=O)CCc2ccccc2)cc1 | 6.68 |
| Cc1sc2nc(CN3CCCC3)nc(N3CCN(S(=O)(=O)c4cccs4)CC3)c2c1C | -65.2 |
| O=C(NC1CC2CCCC(C1)N2Cc1cccs1)N1CCOCC1 (centres unmarked) | 3.19 |
| O=C(CCCSc1nc2ccccc2[nH]1)N1CCN(c2ccc([N+](=O)[O-])cc2)CC1 | -86.9 |
| Cl.O=C(c1ccco1)N1CCN(CCOc2ccc(F)cc2)CC1 | -0.809 |
| CC(C)c1ccc2c(c1)[C@H]1OCC[C@H]1[C@@H](c1cccs1)N2 | 4.11 |
| N=c1c(C(=O)NCC2CCCO2)cc2c(=O)n3ccccc3nc2n1C1CCCC1 (centres unmarked) | -72.2 |
| COc1ccc(Cl)cc1C(=O)Nc1ccc2nc3n(c(=O)c2c1)CCCC3 | -51.8 |
| COc1ccccc1N1CCN(Cc2ccc(Br)cc2)CC1.O=C(O)C(=O)O | -6.63 |
| O=C(Nc1cnccn1)C1c2ccccc2Oc2ccccc21 | 0.161 |
| Cc1nc2sccn2c(=O)c1CCN1CCC(=C(c2ccc(F)cc2)c2ccc(F)cc2)CC1 | -65 |
| Cc1ccc(-n2cccc2/C=C2/C(=N)N3C(=NC2=O)SN=C3S(C)(=O)=O)cc1Cl | 11.1 |
| CCOc1ccc(C(=O)NC(=S)Nc2ccccc2N2CCCCC2)cc1[N+](=O)[O-] | 8.22 |
| COc1cc(C(CCN2CCN(c3ccccc3)CC2)c2c(OC)cc(OC)c3c(C)cc(=O)oc23)cc(OC)c1OC (centres unmarked) | 9.23 |
| CC(Nc1nc(N2CCCC2)nc2ccccc12)c1ccccc1 (centres unmarked) | -84.6 |
| CC(Oc1cc2oc(=O)c3c(c2cc1Cl)CCC3)C(=O)NCCCN1CCOCC1 (centres unmarked) | 13.3 |
| Cc1ccccc1C(=O)Nc1ccnn1C1CCN(CC2CC=CCC2)CC1 (centres unmarked) | -33.5 |
| Cc1sc2nc(CN3CCCCC3)nc(Nc3ccc4c(c3)OCCO4)c2c1C | -89.2 |
| N#Cc1ccc(-c2ccc(OCC(O)CN3CCCCC3)cc2)cc1 (centres unmarked) | -52.1 |
| O=C(CN1CCN(c2ccc([N+](=O)[O-])cc2)CC1)Nc1nccs1 | -29.3 |
| COc1cc(CN2CCCC(C(=O)c3ccc(SC)cc3)C2)cc(Cl)c1O (centres unmarked) | -3.13 |
| COc1ccc(Cn2c(C)nc3ccc([N+](=O)[O-])cc3c2=O)cc1 | 5.96 |
| Cc1nnsc1C(=O)N1CCN(c2ccc(C#N)cn2)CC1 | 3.48 |
| Cc1cccn2c(=O)c(C=Nc3ccccc3)c(NCCO)nc12 | 6 |
| COc1cc(/C=N/NC(=O)c2ccc3nc[nH]c3c2)cc(OC)c1OC | 10.6 |
| COc1cccc2c1OCC(C(=O)OCc1cccnc1)=C2 | 10.4 |
| O=C1CC(NS(=O)(=O)c2cccnc2)CN1c1cccc(F)c1 (centres unmarked) | 10.3 |

| SMILES | hERG current change (%, negative = inhibition) at 1uM [%] |
| --- | --- |
| CCOC(=O)C1(CCOc2ccccc2)CCN(Cc2ccncc2)CC1 | -23.5 |
| CC(C)c1cccc(C(C)C)c1NC(=O)CN1C(=O)NC2(CCCCCCC2)C1=O | 8.87 |
| COc1ccccc1CCNCc1ccc(OC)c(OCc2ccccc2)c1 | -29.4 |
| COc1ccccc1C(=O)Nc1ccnn1C1CCN(Cc2ccc3nonc3c2)CC1 | -61.8 |
| Cl.OC(COCc1cccs1)CN1CCCCCC1 (centres unmarked) | -5.74 |
| O=C1CC(c2ccc(S(=O)(=O)NC3CC3)cc2)CN1 (centres unmarked) | 2.43 |
| O=C(COc1ccccc1)NC1CCN(Cc2ccccc2)CC1 | -8.39 |
| Cc1ccc(CN2CCN(Cc3cc4ccccc4o3)CC2CCO)cc1 (centres unmarked) | -12.5 |
| COc1ccc(C(=O)NCc2ccc3c(c2)OCO3)c(OC)c1 | 13.6 |
| CCOC(=O)C1(CCCc2ccccc2)CCN(Cc2cn(CC)nc2C)CC1 | -59.8 |
| Oc1[nH]c2ccccc2c1C1=NCCCCC1 | 3.28 |
| COc1ccc(OC)c(CN2CCC(CO)(CCOc3ccccc3)CC2)c1 | -30 |
| Cl.c1coc(CNc2nc(N3CCCCC3)nc3ccccc23)c1 | -80.8 |
| Cc1c(C(=O)NCc2ccco2)oc2ccccc12 | 9.16 |
| CN(CC(=O)Nc1ccccc1Cl)C(=O)COC(=O)/C=C/c1ccc(C(F)(F)F)cc1 | 16.2 |
| CC1=CC(=O)C=C(C)C1=NOc1ccc([N+](=O)[O-])cc1 | -11.7 |
| CC(C)=CCN1CCN(Cc2cccn2-c2ccccn2)CC1CCO (centres unmarked) | -19.9 |
| O=C1OC(c2ccc(Cl)cc2)/C(=C(/O)c2ccccc2)C1=O (centres unmarked) | 2.03 |
| Cl.Fc1ccc(C(OCCN2CCCC2)c2ccc(F)cc2)cc1 | -37.9 |
| C=CCNC(=O)/C(=C\c1ccc([N+](=O)[O-])cc1)NC(C)=O | 8.68 |
| O=C(CC1CC2CCC1C2)NCCc1ccc(Cl)cc1 (centres unmarked) | -0.305 |
| O=C(Nc1ccc(F)cc1)C1CCN(C(=O)c2ccc([N+](=O)[O-])cc2)CC1 | 11.5 |
| O=c1c(C=NCCCO)c(-c2ccccc2)[nH]n1-c1nc2ccccc2s1 | -2.36 |
| CCSc1ccccc1C(=O)N1CCN(c2ccc([N+](=O)[O-])cc2)CC1 | -41 |
| C=CCNc1nc(C(=O)OCC(=O)Nc2cc(S(C)(=O)=O)ccc2Cl)cs1 | 4.15 |
| CC(C)Cn1c(N2CCN(C(=O)c3cccs3)CC2)nc2ccccc21 | -74.7 |

Reference: paper PMC4336329 (PLoS ONE, 2015)
